Screens from PubChem BioAssay.
An excerpt weighted towards active compounds, which were near 2.4% of everything screened.
Pol iota inh: inhibitors of human DNA polymerase iota; Potency, µM (series often up to 115 µM), inactives show at the top dose activity, negative = inhibition, most hits filed as inhibitors; actives 1% (n = 390,000); Q9UNA4; Pol iota fluorescent replication assay, 10 min
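Pol iota at 10 nM preincubated 15 min with compounds at room temperature; reaction started with fluorescent substrate, 50 nM final. Fluorescence read kinetically at 0 and 10 min; buffer-only wells as negative control.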
POLH inh: DNA polymerase eta (human) inhibition; recombinant Pol eta, fluorescent DNA replication assay; Potency, µM (doses to about 114 µM), inactives show at the highest dose activity change, negative = inhibition, usual class: inhibitors; actives 1.2% (n = 390,000); note: % is set by controls: 0 for no effect and ±100 for the full control effect
Target sequence (Q9Y253 whole entry, looked up): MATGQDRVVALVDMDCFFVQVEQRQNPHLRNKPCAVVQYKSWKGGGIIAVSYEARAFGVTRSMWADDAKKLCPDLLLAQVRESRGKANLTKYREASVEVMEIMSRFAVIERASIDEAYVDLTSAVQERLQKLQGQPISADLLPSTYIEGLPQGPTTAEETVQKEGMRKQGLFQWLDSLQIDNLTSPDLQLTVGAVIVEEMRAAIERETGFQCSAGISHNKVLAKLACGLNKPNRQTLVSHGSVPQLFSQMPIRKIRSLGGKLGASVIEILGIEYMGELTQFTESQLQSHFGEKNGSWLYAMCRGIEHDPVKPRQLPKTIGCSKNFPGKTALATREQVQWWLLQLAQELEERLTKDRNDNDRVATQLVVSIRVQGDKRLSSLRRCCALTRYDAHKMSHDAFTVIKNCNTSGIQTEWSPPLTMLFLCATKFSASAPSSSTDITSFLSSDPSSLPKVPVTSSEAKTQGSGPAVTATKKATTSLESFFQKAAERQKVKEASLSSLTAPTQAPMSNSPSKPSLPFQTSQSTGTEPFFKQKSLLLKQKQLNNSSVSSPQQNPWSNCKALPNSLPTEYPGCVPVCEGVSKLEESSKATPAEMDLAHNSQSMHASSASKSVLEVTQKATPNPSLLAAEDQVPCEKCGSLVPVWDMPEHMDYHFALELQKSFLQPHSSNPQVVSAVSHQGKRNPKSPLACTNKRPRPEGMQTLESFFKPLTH
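Fluorescent replication assay: 50 nM final substrate added after a 15 min room-temperature compound preincubation with 10 nM enzyme. Signal taken at 0 min and again at 10 min.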
POLB inh: blocks human DNA polymerase beta activity; actives 1.3% (n = 340,000); Potency, µM (highest dose often 114 µM), inactives show top-dose activity change, negative = inhibition, hits mostly inhibitors; Pol beta primer extension/strand displacement, fluorescence kinetic; AID 485314; note: % is set by controls: 0 for no effect and ±100 for the full control effect
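Preincubation: enzyme (10 nM) with compound, 15 min, RT. Reaction: substrate added to 50 nM final. Reads: 0 and 10 min. Analysis: normalized, Hill fit.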
PGK inhibitor: inhibitors of T. brucei phosphoglycerate kinase; P07378; PGK/GAPDH coupled, Kinase-Glo luminescence, 60 min; Potency, µM (top dose mostly 57.5 µM), for the others: at the top dose activity change, negative = inhibition, hits mostly inhibitors; actives 0.043% (n = 380,000); AID 602233; note: % is set by controls: 0 for no effect and ±100 for the full control effect; nearly all actives have a fitted effect of over 60% in size
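Recombinant glycosomal PGK reaction used 1,3-bisphosphoglycerate generated in-well by GAPDH (100nM final) in 100mM TEA pH 7.6, 5mM MgCl2, 0.01% Tween-20. After 60 minutes at room temperature, ATP was read by Kinase-Glo Plus luminescence end-point.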
POLK inh: inhibitors of human DNA polymerase kappa | Potency, µM (titrated, usually from 107 µM), inactives show at the highest dose activity, negative = inhibition, hits mostly inhibitors | actives 0.53% (n = 400,000) | AID 588579 | purified Pol kappa, fluorescent DNA synthesis assay, 10 min; note: % is set by controls: 0 for no effect and ±100 for the full control effect
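Readout: fluorescence, taken kinetically at 0 and 10 min. Conditions: 10 nM Pol kappa, 15 min RT compound preincubation, 50 nM substrate final. Controls: enzyme-free buffer wells.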
FEN1 inhibitor: inhibitors of human flap endonuclease 1 | Recombinant FEN1 flap cleavage, fluorescence, 15 min | Potency, µM (series often up to 114 µM), for inactives: at the top dose activity change, negative = inhibition, actives largely listed as inhibitors | actives 0.35% (n = 390,000); note: % is set by controls: 0 for no effect and ±100 for the full control effect; nearly all actives have a fitted effect of over 65% in size
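With each library titrated from low to high concentration, compounds met 10 nM FEN1 for 15 min at room temperature before 50 nM substrate was added; readings at 0 and 15 min fed four-parameter Hill curve fits.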
* = called active by the depositor; i = inactive; ? = inconclusive; · = no result shown; [ ] = remark or other dose. Calls come from the whole dose curve; as a rule, active = well fitted curve in the direction sought with a large enough effect; inconclusive = small, poorly fitted or top-dose-only effect, or another doubt; inactive = no such curve, though single readings can be large; an effect the other way counts as inactive or inconclusive. Potency is the fitted concentration of half-maximal effect.

SMILES | Pol iota inh | POLH inh | POLB inh | PGK inhibitor | POLK inh | FEN1 inhibitor
CCCC(=O)Nc1cccc(OCc2cc(=O)n3cccc(C)c3n2)c1 | -22.3% | 2.8% | 0.8% | -2.3% | -6.3%[60.1 µM] | 0.1%
CCCN1CCN(c2ncc3c(n2)CCN(Cc2ccc(OC)c(OC)c2OC)C3)CC1 | -2.7% | -17.5% | -1.1% | -2.3% | -0.5%[60.1 µM] | 1.3%
COc1ccc(-c2nc3ccc(N4CCCC4)cc3c(=O)[nH]2)cc1OC | ? | ? | 39.8µM* | -12.0% | -3.2% | ?
CC(=O)c1c(C)oc2c1cc(NS(=O)(=O)c1ccc(Br)cc1)c1ccccc12 | 48.4% | -20.6% | -18.5% | -4.4% | -2.5%[60.1 µM] | 15.8%
Cc1ccc(S(=O)(=O)N(C)CCN(C)c2nc(-c3cccs3)nc3ccccc23)cc1 | -13.5% | · | · | · | -9.0% | -14.1%
CCOc1ccc(NC(=O)CSc2nc(C3CC3)nc3ccccc23)cc1 | 32.5% | 1.1% | 1.4% | 4.0% | -4.0% | -5.4%
NC(=O)c1ccsc1NC(=O)c1ccc(N2CCCC2=O)cc1 | ? | 25.1µM* | 31.6µM* | i | ? | ?
COc1ccc(-c2ccc(SCC(=O)Nc3cccc(C(C)=O)c3)nn2)cc1OC | 28.2µM* | ? | 15.8µM* | -1.6% | ? | -29.4%
O=C(COc1cccc(F)c1)Nc1nc(-c2cccnc2)cs1 | 29.1% | 2.7% | · | 0.6% | -20.1% | 10.9%
Cc1ccc(NC(=O)Nc2cnccn2)cc1 | -20.1% | 0.0% | 52.7% | 3.1% | -4.3% | -14.2%
COc1ccc(-c2cn(CCC(=O)NCc3ccc(C)cc3)c(-c3ccncc3)n2)cc1 | -20.2% | -19.0% | 24.8% | -0.8% | -6.5% | -12.5%
Cc1ccc(-c2[nH]ncc2CNCc2ccc(CN(C)C)cc2)cc1 | 29.4% | · | · | · | 11.5% | -2.6%
Cc1sc2nc(SCc3ccc(C(=O)O)cc3)n(Cc3ccco3)c(=O)c2c1C | ? | 79.4µM* | ? | -5.2% | -5.2% | 0.7%
O=C(NCc1ccc2c(c1)OCO2)c1ccc(C2SCC(=O)N2Cc2ccco2)cc1 (configuration not stated) | ? | 79.4µM* | -27.4% | -0.9% | -34.0% | 13.0%
O=C(CCC(=O)c1cccs1)NNC(=O)c1ccc(Cl)cc1 | 26.1% | -7.7% | · | -6.7% | 7.7% | 0.2%
Cc1cc(C=C2C(=O)c3ccccc3C2=O)c(C)n1-c1cccc(C(=O)O)c1 | ? | 44.7µM* | ? | i | ? | -33.8%
CCOC(=O)c1[nH]c(C)c(C(=O)/C=C/c2ccc(C(=O)O)cc2)c1C | -14.0% | 22.4µM* | 38.9% | -3.9% | -14.0% | 0.9%
CCC1=C[C@@H]2CN(C1)Cc1c([nH]c3ccccc13)[C@@](C(=O)OC)(c1cc3c(cc1OC)N(C)[C@@H]1[C@@](O)(C(=O)OC)[C@H](OC(C)=O)[C@]4(CC)C=CCN5CC[C@]31[C@@H]54)C2 | · | · | · | · | 4.2%[19.4 µM] | ·
CC(N)(Cc1ccc(O)c(O)c1)C(=O)O (configuration not stated) | ? | -2.8%[57.1 µM] | 5.62µM* | · | ? | ·
Cc1ccc(-n2nc3cc(C)c(NC(=S)NC(=O)/C=C/c4ccco4)cc3n2)cc1 | 6.0% | ? | 50.1µM* | -10.4% | -8.0% | 5.3%
CCOc1ccccc1C(=O)N/N=C/c1ccoc1 | 79.4µM* | -20.4% | 20µM* | -6.8% | -28.3% | -12.1%
O=C(CSc1nc(-c2ccccc2)nc2cc(=O)[nH]n12)Nc1ccccc1 | ? | -1.9% | ? | -12.0% | -9.0%[60.1 µM] | -8.7%
O=C(N/N=C/c1ccc(O)c(O)c1)c1ccc(CSc2cccc3cccnc23)cc1 | ? | 3.55µM* | 3.16µM* | 0.7% | ? | ?
Cc1scc(C(=O)NCc2ccco2)c1-c1ccccc1 | ? | ? | 22.4µM* | -11.5% | -13.2% | -11.4%
CCCNC(=O)COC(=O)c1c2c(nc3ccccc13)CCC2 | 25.1µM* | 50.1µM* | 50.1µM* | -5.3% | ? | -3.0%
SMILES | Pol iota inh | POLH inh | POLB inh | PGK inhibitor | POLK inh | FEN1 inhibitor
O=C(/C=C/c1ccc2c(c1)OCO2)Nc1nc(-c2ccc(F)cc2F)cs1 | · | · | 22.4µM* | · | · | ·
Cc1cccc(NC(=O)c2cc(-c3ccc(C)c(C)c3O)n[nH]2)c1 | 79.4µM* | -26.1% | -9.2% | -7.3% | 11.0% | -15.6%
COC(=O)c1ccc(CC(=O)c2c(C)cc(O)cc2O)o1 | ? | ? | ? | -9.8% | 25.1µM* | ?
Cc1cccc(-c2nc(SCC(=O)Nc3cccc(C(F)(F)F)c3)n3[nH]c(=O)cc3n2)c1 | ? | -19.5% | 39.8µM* | ? | -26.4% | -20.9%
COc1ccc2cc3cc(C(=O)NCCN4CCc5ccccc5C4)sc3nc2c1 | 6.8% | -14.8% | 35.5µM* | -9.8% | -6.5% | -11.7%
O=C(COC(=O)c1ccc([N+](=O)[O-])s1)NCc1ccccc1 | ? | ? | 12.6µM* | i | -22.4% | ?
COc1cc(/C=C2\SC(=S)N(C(C(=O)O)c3ccccc3)C2=O)ccc1O (configuration not stated) | 28.2µM* | ? | ? | i | -35.0% | -26.1%
CCCn1c(SCC(=O)NC(=O)NCc2ccco2)n[nH]c1=O | · | · | 14.1µM* | · | · | ·
Cc1ccc(NC(=O)c2oc3ccc(S(=O)(=O)N4CCCCCC4)cc3c2C)c(C)c1 | 12.2% | -12.4% | 4.3% | i | -1.3%[60.1 µM] | 13.2%
COc1ccc2cc3cc(C(=O)NCc4ccc(C)cc4)oc3nc2c1 | 3.7% | -9.3% | 4.2% | -10.1% | -4.4% | 4.0%
O=C(CCn1cccc1)NCc1ccc2c(c1)OCO2 | ? | ? | 50.1µM* | -16.1% | ? | -2.1%
Cc1cc(C)c2oc(C(=O)Nc3ccc(S(=O)(=O)Nc4nccs4)cc3)cc(=O)c2c1 | 79.4µM* | ? | ? | 3.2% | ? | -18.2%
CN(C)C(=O)c1ccc(/C=C/c2ccnc3ccccc23)cc1 | 4.3% | · | · | · | -22.9% | -4.9%
COc1c(-c2coc3cc4c(cc3c2=O)CC(O)C(C)(C)O4)ccc2c1C=CC(C)(C)O2 (configuration not stated) | · | · | · | · | -16.1%[60.1 µM] | ·
C[n+]1ccc(/C=C/c2c[nH]c3ccc(F)cc23)cc1 | -13.5% | -31.3% | 18.2% | -9.5% | -6.3% | ?
CSc1cccc(NC(=O)/C=C/c2ccco2)c1 | ? | 79.4µM* | 31.6µM* | -9.8% | ? | -18.0%
CCc1ccc(OCCCn2c(CCNC(=O)C3CCCCC3)nc3ccccc32)cc1 | -7.6% | · | · | · | -17.8% | 7.2%
COc1ccc(N2C(=O)C(CC(N)=O)N(NC(=O)CCc3ccccc3)C2=O)cc1 (configuration not stated) | 15.2% | -10.5% | 22.4µM* | -4.8% | 6.0% | 0.0%
COc1ccc(/C=N\NC(=O)COc2ccc(Cl)cc2Cl)c(C(=O)O)c1OC | 148.6% | -24.6% | 1.9% | 2.1% | -4.0% | 2.6%
O=C(O)CC(Sc1n[nH]c(=S)s1)C(=O)O (configuration not stated) | ? | 24.8% | 25.1µM* | -1.3% | -20.9% | 11.9%
